From PubChem BioAssay AID743130 (Broad Institute, 2013)

Test: cell wall integrity pathway activation in yeast – S. cerevisiae reporter strain, C. neoformans project, dry powder, dose response (AID 743130)
Conditions: S. cerevisiae Rlm1-lacZ reporter, luminescence, 4 h, hits give high values; at 35 µM unless noted;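 active = fitted curve rises past 20% activation at a concentration no higher than the top valid tested dose; inactive = activity opposite to the expected signal increase, and the rest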

Maximal activation, inactive:
Fc1cccc2c1[nH]c(=S)n2CCOc1ccccc1 -3.67% [at 8 µM]
Fc1ccccc1OCCn1c(=S)[nH]c2ccccc21 -3.96%
CCOC(=O)c1c(-c2ccc(F)cc2)csc1NC(=O)CN1CCN(C)CC1 8.68% [at 16 µM]
Cc1ccc2c(c1)[nH]c(=S)n2CCOc1ccccc1 1.98%
S=c1[nH]c2cccc(Cl)c2n1CCOc1ccccc1 -2.44%
Cc1ccc(OCCn2c(C)nc3ccccc32)cc1 1.77%
CCOC(=O)c1c(-c2ccc(F)cc2)csc1NC(=O)CN1CCN(CC)CC1 7.91% [at 1 µM]
CCOC(=O)c1c(NC(=O)CN2CCN(C)CC2)sc(C)c1-c1ccc(C)cc1 5.75%
Cc1ccc(C(C)C)c(OCCn2c(=S)[nH]c3ccccc32)c1 -8.35% [at 0.5 µM]
S=c1[nH]c2ccccc2n1CCOc1ccc(Cl)cc1 3.89% [at 8 µM]
Cc1ccc(OCCn2c(=S)[nH]c3ccccc32)cc1 -4.62%
CCOC(=O)c1c(-c2ccc(C(C)(C)C)cc2)csc1NC(=O)CN1CCN(CC)CC1 2.55% [at 8 µM]
COC(=O)C1=C(C)N(Cc2ccc(Br)cc2)C(=S)NC1c1ccc(OC)cc1 (stereo unspecified) 5.5% [at 0.26 µM]
CCOC(=O)c1c(NC(=O)CNCCN(C)C)sc(C)c1-c1ccccc1 -3% [at 2.1 µM]
CCOC(=O)c1c(-c2ccc(-c3ccccc3)cc2)csc1NC(=O)CNCCN(C)C -12.6%
S=c1[nH]c2ccccc2n1CCOc1ccccc1 3.85% [at 4.2 µM]
